# Results from PubChem BioAssay (NCI).
# About 83,000 compounds went through this panel and 20% of them were active in at least one assay; those are over-represented in the sample as a whole.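 In brief: 96-well plates, 48 h treatment, single concentration, percent growth endpoint.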 A number with no mark means an inactive call. Calls of active or inactive are those of the source. How the source made its calls: active means growth percent below 10; inactive means the rest.
# Legend:
# Experiment in all cases: NCI-60 one-dose screen, 48 h (100 = growth as untreated, 0 = no growth, -100 = all killed)
# Settings in all cases: 10 µM unless noted
# NCI-H23 lung = tested on: NCI-H23 lung
# NCI-H322M lung = tested on: NCI-H322M lung
# HOP-62 NSCLC = tested on: HOP-62 NSCLC
# NCI-H460 lung = tested on: NCI-H460 lung
# HOP-92 NSCLC = tested on: HOP-92 NSCLC
# NCI-H522 lung = tested on: NCI-H522 lung
# A549/ATCC NSCLC = tested on: A549/ATCC NSCLC
# 786-0 renal = tested on: 786-0 renal
# COLO 205 colon = tested on: COLO 205 colon
# DU-145 prostate = tested on: DU-145 prostate
# MALME-3M melanoma = tested on: MALME-3M melanoma
# MDA-MB-231 breast = tested on: MDA-MB-231 breast
# RXF 393 renal = tested on: RXF 393 renal
# SF-268 CNS = tested on: SF-268 CNS
# SF-295 CNS = tested on: SF-295 CNS
# SF-539 CNS = tested on: SF-539 CNS
# UACC-257 melanoma = tested on: UACC-257 melanoma
# M14 melanoma = tested on: M14 melanoma
# HCT-15 colon = tested on: HCT-15 colon
# K-562 leukemia = tested on: K-562 leukemia
SMILES,growth (NCI-H23 lung),growth (NCI-H322M lung),growth (HOP-62 NSCLC),growth (NCI-H460 lung),growth (HOP-92 NSCLC),growth (NCI-H522 lung),growth (A549/ATCC NSCLC),growth (786-0 renal),growth (COLO 205 colon),growth (DU-145 prostate),growth (MALME-3M melanoma),growth (MDA-MB-231 breast),growth (RXF 393 renal),growth (SF-268 CNS),growth (SF-295 CNS),growth (SF-539 CNS),growth (UACC-257 melanoma),growth (M14 melanoma),growth (HCT-15 colon),growth (K-562 leukemia)
O=c1nc2sc3nc4ccccc4cc3cc-2s1,101%,106%,104%,106%,125%,122%,117%,103%,127%,114%,116%,108%,117%,132%,104%,101%,98.8%,100%,104%,
Cc1ccc(Nc2nc(N)c3ccccc3n2)cc1Cl,53.8%,73.5%,89%,56.8%,54.3%,41%,48.1%,80.9%,54.5%,45.9%,,27.2%,80.4%,78.5%,,81.5%,108%,80.3%,49.9%,51.3%
CC(=O)SC1CC(=O)C=C2CCC3C4CCC(=O)OC4(C)CCC3C21C (stereo not given),111%,120%,106%,115%,97.6%,92.7%,105%,101%,116%,116%,195%,,,105%,,94.9%,100%,97.7%,106%,103%
Brc1ccc(Nc2nc3ccccc3nc2Nc2ccc(Br)cc2)cc1,-16.4% (active),-13.1% (active),-63.4% (active),2% (active),-25.9% (active),-54.1% (active),-6.83% (active),-30.2% (active),-96.2% (active),14.2%,,-80.4% (active),-32.9% (active),3.08% (active),-75.6% (active),-8.61% (active),-43% (active),-60.7% (active),-21% (active),-20% (active)
Cc1nn(-c2nc3ccccc3[nH]2)c2c1C(c1ccc(OCC(N)=O)cc1)CC(=O)N2 (stereo not given),103%,105%,100%,103%,105%,100%,109%,104%,117%,107%,88.2%,103%,,96.4%,69.5%,100%,110%,80%,98%,
CCc1ccc(CNCC(O)c2ccccc2)cc1 (stereo not given),69.1%,75.6%,76.6%,77%,12.7%,77.7%,73.8%,87.5%,7.32% (active),79.7%,,47%,61.6%,90.1%,,86.5%,93.1%,58.7%,43.9%,22%
COc1cccc(C(=O)Cn2cc(/C=C(\C#N)S(=O)(=O)c3ccccc3)c3ccccc32)c1,90.4%,96.7%,83.1%,57.5%,68.8%,88%,93.1%,99.3%,90.7%,105%,108%,102%,,93.7%,88.8%,90.5%,89.9%,86.5%,110%,79.2%
O=C(c1ccccc1)N(CCc1ccc(Cl)cc1)C(=S)N(C(=O)c1ccccc1)c1ccccc1,92.7%,111%,118%,106%,71%,105%,97.3%,97.6%,150%,83.9%,,107%,,101%,109%,106%,102%,113%,93.8%,58.3%
CCCCN1CCN(c2ccc3nc(-c4ccc5nc(-c6ccc(C(F)(F)F)cc6)[nH]c5c4)[nH]c3c2)CC1,-85.1% (active),-94.1% (active),-78.5% (active),-79.9% (active),-13.5% (active),-38.2% (active),-71.9% (active),-84.9% (active),,-95.5% (active),-74.2% (active),-88.9% (active),-82% (active),-71.8% (active),-84% (active),-92.8% (active),-16.2% (active),-63.5% (active),-79% (active),-65.8% (active)
COc1ccc(-c2cn[nH]c2-c2ccc(OC)c(O)c2)cc1,92.8%,98.6%,66.4%,76.6%,61.5%,45.6%,76%,92.5%,116%,96.9%,98.6%,68.4%,,77.9%,81.7%,76.9%,92.3%,64.2%,50%,
Cc1ccc(N=NC2C(=O)N(c3ccc(Cl)cc3)N(c3ccc(Cl)cc3)C2=O)cc1,95.6%,97.4%,89.2%,99.8%,101%,85.1%,99%,108%,,107%,98%,91.7%,113%,100%,93.9%,100%,86.8%,102%,98.3%,94.1%
COc1ccc(-c2c(-c3ccc(OC)c(O)c3)cnc3ncnn23)cc1,99.9%,106%,111%,108%,95.1%,96%,100%,103%,126%,105%,111%,102%,,101%,102%,98.6%,105%,106%,100%,
CCOc1ccc(Nc2ccnc3cc(Cl)ccc23)cc1,-3.27% (active),-0.617% (active),24.5%,5.71% (active),-25% (active),-35.4% (active),1.55% (active),19.1%,-91.1% (active),,-25.2% (active),-31.6% (active),3.65% (active),22.7%,-53% (active),24.4%,-33.6% (active),14.7%,17.2%,9.05% (active)
CNCCNc1nc2ccccc2c2c(=O)c3cc(F)ccc3sc12,90.9%,42.4%,46%,-65.8% (active),19.2%,33.8%,-56.3% (active),42.5%,,12%,68.1%,19.5%,62%,44.3%,95.2%,71.6%,54.4%,1.91% (active),13.6%,-47.1% (active)
Cc1ccc2sc3c(NCCCNCCO)nc4ccccc4c3c(=O)c2c1,75.2%,73.1%,50.9%,-81.6% (active),35.3%,27.2%,0.19% (active),54%,,4.48% (active),85%,23.8%,44.5%,47.7%,84.2%,78.6%,72.7%,-44.3% (active),-8.68% (active),-48.5% (active)
COc1ccc(-c2cn[nH]c2-c2cc(OC)c(OC)c(OC)c2)cc1OCc1ccccc1,33.2%,49.1%,27.7%,12.2%,31.4%,-19.7% (active),37.7%,21.5%,104%,65.2%,36.6%,46.1%,,27%,-1.63% (active),-19.8% (active),47.6%,10.7%,23.7%,
